# Assay results published in PubChem BioAssay AID793 (The Scripps Research Institute Molecular Screening Center, 2007).
# Among all 140,000 compounds or so, about 1,400 (1%) were called active. Cut-off read from the data, not from the text of the source: active = inhibition above about 17%; inactive = the rest. The sample as a whole holds a higher share of actives than the screen did.
# Target: Neuropeptide Y receptor type 2 (Homo sapiens) (UniProt P49146)
# Test: NPY-Y2 receptor antagonists, primary screen, cell-based (AID 793);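 note: 0% = vehicle with agonist challenge and 100% = reference antagonist with challenge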
# Settings: NPY-Y2 expressing cells, antagonist mode; at 2.7 µM; active compounds read high
# Sequence of Neuropeptide Y receptor type 2 (Homo sapiens) (P49146 whole entry, looked up): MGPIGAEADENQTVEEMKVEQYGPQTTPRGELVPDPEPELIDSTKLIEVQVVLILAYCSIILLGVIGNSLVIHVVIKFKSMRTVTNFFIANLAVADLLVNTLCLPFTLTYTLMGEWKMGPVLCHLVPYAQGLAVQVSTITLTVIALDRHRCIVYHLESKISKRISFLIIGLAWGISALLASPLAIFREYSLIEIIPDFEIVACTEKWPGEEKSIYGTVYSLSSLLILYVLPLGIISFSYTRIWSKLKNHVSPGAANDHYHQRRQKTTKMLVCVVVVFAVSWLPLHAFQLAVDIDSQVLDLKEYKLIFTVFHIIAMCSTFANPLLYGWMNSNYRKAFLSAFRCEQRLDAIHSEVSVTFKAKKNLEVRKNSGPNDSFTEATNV
row,Structure (SMILES),inhibition
1,COc1ccccc1N1CCN(CC(=O)NC(=O)NCc2ccco2)CC1,2.56% (inactive)
2,Cc1ccc(N/N=C2\COC(C)(C)CC2=O)cc1,1.13% (inactive)
3,COC(=O)c1cc(C(=O)CSc2nc(C)cc(C)n2)ccc1O,4.06% (inactive)
4,O=C(CNC(=O)C(c1ccccc1)c1ccccc1)N/N=C\c1ccc2c(c1)OCO2,9.72% (inactive)
5,Cc1ccc(OCC(=O)Nn2cnc3ccccc32)cc1,2.86% (inactive)
6,Cc1ccc2c(c1)C(c1ccccc1)N(C(=O)c1ccc(S(=O)(=O)N3CCOCC3)cc1)CC(=O)N2 (stereo not drawn),0.56% (inactive)
7,CC(Nc1nc(N2CCCC2)nc2ccccc12)c1ccccc1 (stereo not drawn),54.6% (active)
8,Cc1nc2ccccc2cc1C(=O)N/N=C/c1ccc([N+](=O)[O-])cc1,-0.48% (inactive)
9,N=c1c2c(-c3ccccc3)c(-c3ccccc3)n(Cc3ccccc3)c2ncn1CCCO,72.4% (active)
10,COc1ccc(CCn2nnnc2C(c2ccccc2)N2CCN(C)CC2)cc1OC (stereo not drawn),5.97% (inactive)
11,CC1CCCN(CCOCCOc2ccccc2-c2ccccc2)C1 (stereo not drawn),10.5% (inactive)
12,CC1CCN(C(=S)NC2CC3CCC2C3)CC1 (stereo not drawn),1.13% (inactive)
13,O=C(NCc1cccnc1)c1cccnc1Sc1ccc(Cl)cc1,-0.63% (inactive)
14,O=C1CC(c2cccc(Cl)c2)CC(O)=C1C=Nc1ccccc1 (stereo not drawn),18.4% (active)
15,O=C(OC1CCOC1=O)c1cccc(S(=O)(=O)Nc2ccc(F)cc2)c1 (stereo not drawn),2.56% (inactive)
16,CCOC(=O)C(C)Sc1nc2ccccc2c(=O)n1CC1CCCCC1 (stereo not drawn),18.5% (active)
17,COc1ccc(-c2cc(C(=O)n3cnc4ccccc43)c3ccccc3n2)cc1,58.8% (active)
18,COc1ccc(/C(N)=N/OC(=O)Cc2ccccc2)cc1,4.03% (inactive)
19,CCCC(=O)Nc1ccc(Cl)c(NC(=O)c2ccc(Br)o2)c1,-1.21% (inactive)
20,Cc1cccc(C)c1NC(=O)C(c1ccccc1)N1CC(=O)Nc2ccccc21 (stereo not drawn),1.93% (inactive)
21,COc1ccnc(Oc2ccccc2)n1,1.08% (inactive)
22,C=CCSc1nc2c(c(=O)[nH]1)C(C(C)C)C(C#N)=C(N)O2 (stereo not drawn),121% (active)
23,COc1ccc(C2CC(=O)Nc3sc(=N)c4c(N)c(C#N)c(N)nc4c32)cc1OC (stereo not drawn),86.1% (active)
24,O=C(Nc1ccccc1N1CCCCC1)c1cccc(F)c1,8.36% (inactive)
25,COc1ccc(-c2nn(-c3ccccc3)cc2/C=N/Nc2ccccn2)cc1OC,9.59% (inactive)
26,O=C(/C=C/c1ccc(F)cc1)NC(=S)NNC(=O)c1cccnc1,2.46% (inactive)
27,C/C(=C/C(=O)N1CCN(C)CC1)C(=O)O,1.55% (inactive)
28,Cc1cccc(C(=O)Nc2ccccc2N2CCN(c3ccc(F)cc3)CC2)c1,8.99% (inactive)
